According to PubChem BioAssay (NCI):
About 83,000 compounds went through this panel and 20% of them were active in at least one assay; those are over-represented in the sample as a whole.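 For each line, cells grew in 96-well plates with the test compound present at a single concentration for 48 hours.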 A number with no mark means an inactive call. The source made the active and inactive calls. How the source made its calls: active means growth percent below 10; inactive means the rest.

Experiments:
Test in all cases: NCI-60 one-dose screen, 48 h (100 = growth as untreated, 0 = no growth, -100 = all killed)
[1] = test system: HCT-15 colon; conditions: 10 µM unless noted
[2] = test system: HT29 colon; conditions: 10 µM unless noted
[3] = test system: SNB-75 CNS; conditions: 10 µM unless noted
[4] = test system: SNB-19 CNS; conditions: 10 µM unless noted
[5] = test system: U251 CNS; conditions: 10 µM unless noted
[6] = test system: PC-3 prostate; conditions: 10 µM unless noted
[7] = test system: SK-MEL-5 melanoma; conditions: 10 µM unless noted
[8] = test system: UACC-62 melanoma; conditions: 10 µM unless noted
[9] = test system: LOX IMVI melanoma; conditions: 10 µM unless noted
[10] = test system: SK-MEL-28 melanoma; conditions: 10 µM unless noted
[11] = test system: SK-MEL-2 melanoma; conditions: 10 µM
[12] = test system: EKVX NSCLC; conditions: 10 µM unless noted
[13] = test system: SN12C renal; conditions: 10 µM unless noted
[14] = test system: UO-31 renal; conditions: 10 µM unless noted
[15] = test system: TK-10 renal; conditions: 10 µM unless noted
[16] = test system: ACHN renal; conditions: 10 µM unless noted
[17] = test system: A498 renal; conditions: 10 µM unless noted
[18] = test system: CCRF-CEM leukemia; conditions: 10 µM unless noted
[19] = test system: MOLT-4 leukemia; conditions: 10 µM unless noted
[20] = test system: CAKI-1 renal; conditions: 10 µM unless noted

SMILES	growth [1]	growth [2]	growth [3]	growth [4]	growth [5]	growth [6]	growth [7]	growth [8]	growth [9]	growth [10]	growth [11]	growth [12]	growth [13]	growth [14]	growth [15]	growth [16]	growth [17]	growth [18]	growth [19]	growth [20]
CC(C)(C)C(=O)OCOP(=O)(OCOC(=O)C(C)(C)C)C1CCCN(OC(=O)c2ccccc2)C1=O (centres undefined)	28.6%	5.75% (active)	73.1%	14%	6.63% (active)	49.7%	-28% (active)	4.95% (active)	40.1%	-11.1% (active)	51%	21.4%	4.97% (active)	11.5%	11.7%	15.7%	10.9%	4.03% (active)	7.12% (active)	–
Clc1ccc2c(NCCNc3nc(N4CCCC4)nc4ccccc34)ccnc2c1	-34.5% (active)	-27.2% (active)	12.5%	25.1%	-44% (active)	21.9%	-97.1% (active)	-56.6% (active)	-85.7% (active)	-54.2% (active)	-42.9% (active)	24.4%	3.63% (active)	-72.3% (active)	-47.3% (active)	-83% (active)	-5.18% (active)	5.08% (active)	-5.18% (active)	–
C=CCC(=O)N[C@H](/C=C/C(=O)O)Cc1ccc(-c2cc(Cl)cc(Cl)c2)cc1	98.1%	97.8%	87%	97.9%	83%	80.6%	95.7%	86.8%	96.9%	112%	101%	95.9%	100%	81%	104%	102%	–	102%	91.2%	86.3%
COC(=O)[C@]12CC[C@@H](C)[C@H](C)[C@@H]1C1=CC[C@@H]3[C@@]4(C)C(c5cnco5)=C[C@@](C)(CO)C4=CC[C@@]3(C)[C@]1(C)CC2	29.8%	26.6%	77.1%	65.7%	61.8%	12.6%	47.2%	65.3%	67.7%	66.7%	42.3%	41.2%	55.9%	44.1%	69.6%	25.4%	–	35.5%	10.1%	34%
NN1C(=O)CSC1=S	105%	83.9%	95.6%	116%	85.6%	93.4%	104%	116%	98.6%	115%	95%	98.6%	102%	94%	95.2%	107%	–	108%	98.8%	93.9%
Cc1ccc2oc(=O)cc(-c3cc(-c4cc5ccccc5oc4=O)nc(N)c3C#N)c2c1	91.1%	68.3%	34%	75.8%	54.3%	69%	60.8%	81.5%	78.2%	76.7%	87.2%	79%	68.2%	48.5%	71.9%	41.6%	80.1%	93.7%	93.9%	–
CCOC(=O)C1=C(C)N=C2Sc3cccc(OC)c3N2[C@H]1c1ccccn1	104%	97.3%	93.7%	96.8%	96.4%	88.3%	101%	87.1%	96.7%	119%	99.3%	85.8%	93.4%	75.3%	117%	101%	–	102%	96.9%	89.2%
O=CC(OC(=O)c1ccccc1)C(OC(=O)c1ccccc1)C(COC(c1ccccc1)(c1ccccc1)c1ccccc1)OC(=O)c1ccccc1 (centres undefined)	48.8%	52.6%	94%	78.8%	19%	3.19% (active)	70.3%	63.4%	13.8%	0.343% (active)	96.7%	88.8%	61.8%	19.8%	77.8%	60%	122%	-18.6% (active)	-14.6% (active)	–
COc1ccc2c(CCCc3ccc(Cl)cc3Cl)c3[n+](cc2c1OC)CCc1cc2c(cc1-3)OCO2	24.4%	-15.6% (active)	15.2%	16.7%	3.76% (active)	-14.2% (active)	-99.6% (active)	-68.2% (active)	-80.3% (active)	-35.6% (active)	-22.8% (active)	23.1%	-24.9% (active)	25.4%	0.636% (active)	21.9%	–	5.42% (active)	-9.91% (active)	71.9%
COc1ccc2c(c1OC)C(=O)O[C@@H]2[C@H]1c2c(c(C#CC#Cc3ccc(F)c(F)c3)c3c(c2OC)OCO3)CCN1C	56.8%	92.3%	89.6%	103%	88.4%	50.8%	66.2%	69.5%	90.9%	96.3%	91.8%	90.3%	100%	70.5%	95.3%	95%	–	101%	89%	86.6%
COc1cc(NCCN(CC(C)C)CC(C)C)c2ncc(C)cc2c1	34.2%	86.1%	95.3%	85.3%	67.9%	47.8%	23.6%	53%	15.5%	79.7%	74.8%	74.9%	74.7%	64%	139%	77.7%	113%	86.4%	54.9%	–
Cc1cc2c3c(cccc3c1)C(=O)c1ccccc1-2	93.5%	94.9%	111%	97.8%	98.8%	93.6%	95.2%	85.1%	86.8%	105%	105%	78.1%	97%	60.5%	106%	97.6%	93.2%	118%	87.2%	–
CC(N)C(Cc1ccc(Cl)cc1)c1ccc(Cl)cc1 (centres undefined)	69.3%	-21.9% (active)	48.6%	82.4%	5.91% (active)	37.5%	90.1%	92.4%	74.3%	62.6%	-58% (active)	83.7%	87%	55.8%	45.5%	80.5%	–	65.6%	34.9%	59.6%
CC(C)[C@@H]1CC[C@]2(CO2)[C@@H]2C(=O)OCC(C(=O)O)=C[C@H]21	0.806% (active)	-1.49% (active)	20.7%	1.78% (active)	1.81% (active)	22.5%	-42.8% (active)	-67.1% (active)	-31.2% (active)	-73.4% (active)	-65.8% (active)	71.5%	2.26% (active)	5.96% (active)	11.6%	3.14% (active)	–	0.852% (active)	-17.6% (active)	6.64% (active)
COC(=O)[C@@H](C)CNS(=O)(=O)N(c1cc(C(F)(F)F)cc(C(F)(F)F)c1)C1CCN(Cc2ccc(F)cc2)CC1	27.9%	19.5%	65.4%	67.7%	52.3%	45.4%	29.9%	69.1%	48.2%	82.9%	81.7%	74.6%	36.8%	44%	89%	86.4%	66%	56.6%	58.2%	–
Cc1nn(-c2nc3ccccc3[nH]2)c2c1C(c1ccc(OCc3ccc(F)cc3)cc1)CC(=O)N2 (centres undefined)	41.5%	70.1%	48.3%	64.9%	41.6%	43.8%	68.3%	61.3%	28%	63%	30.7%	81.7%	55.4%	36.9%	56.1%	48.2%	–	52.8%	7.48% (active)	66.2%
